Source: PubChem BioAssay (NCI)
This is part of a sample that, as a whole, favours compounds with a hit. Of some 83,000 tested, about 20% had one in any assay.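 Assay: single dose, 48 h. Readout: percent growth (0 = no net growth; negative = cell death). Active: <10.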 The source made the active and inactive calls.

Key:
Test in all cases: NCI-60 one-dose screen, 48 h (100 = growth as untreated, 0 = no growth, -100 = all killed)
Conditions in all cases: 10 µM unless noted
[1] = system: HCT-15 colon
[2] = system: HT29 colon
[3] = system: SNB-75 CNS
[4] = system: SNB-19 CNS
[5] = system: U251 CNS
[6] = system: PC-3 prostate
[7] = system: SK-MEL-5 melanoma
[8] = system: UACC-62 melanoma
[9] = system: LOX IMVI melanoma
[10] = system: SK-MEL-28 melanoma
[11] = system: SK-MEL-2 melanoma
[12] = system: EKVX NSCLC
[13] = system: SN12C renal
[14] = system: UO-31 renal
[15] = system: TK-10 renal
[16] = system: ACHN renal
[17] = system: CAKI-1 renal
[18] = system: A498 renal
[19] = system: CCRF-CEM leukemia
[20] = system: MOLT-4 leukemia

Measured: growth

CCN(CC)CCOc1ccc(/C(=C(\C)Cc2ccc(OC)cc2)c2ccc(O)cc2)cc1
active: [1] 5.11% | [2] -70.5% | [5] -30.3% | [7] -96.4% | [8] -70.7% | [9] -64.9% | [10] -71% | [11] -45.7% | [14] -34.2% | [17] -21.3% | [19] -3.51% | [20] -9%
inactive: [3] 25.1% | [4] 26.6% | [6] 15.2% | [12] 66.5% | [13] 54.9% | [15] 35.8% | [16] 18.9% | [18] 92.9%

CCCCC#Cc1c(I)n(C2OC(CO[Si](C)(C)C(C)(C)C)C3OC(C)(C)OC32)c(=O)[nH]c1=O (stereo not given)
inactive: [1] 68.2% | [2] 69.3% | [3] 85.5% | [4] 97.6% | [5] 82.6% | [6] 84.4% | [7] 90.4% | [8] 81% | [9] 19.3% | [10] 68.9% | [11] 55.6% | [12] 92.2% | [13] 85.1% | [14] 56.1% | [15] 68.9% | [16] 72.5% | [17] 74.4% | [18] 99.1%
active: [19] 8.63% | [20] 4.72%

O=C(/C=C/c1ccc(Cl)cc1)c1ccc(-n2cc(CN3CCN(c4cc5c(cc4F)c(=O)c(C(=O)O)cn5C4CC4)CC3)nn2)cc1
inactive: [1] 95.8% | [2] 78.2% | [3] 91.6% | [4] 84.1% | [5] 68.6% | [6] 89% | [7] 81.6% | [8] 74.6% | [9] 56.9% | [10] 85.4% | [11] 99.1% | [12] 96.6% | [13] 58.2% | [14] 65.1% | [15] 92.4% | [16] 89.9% | [17] 75.5% | [18] 60.5% | [19] 74.6% | [20] 81.7%

CSc1nc(CC(C)C)c(C#N)c(=O)n1C
inactive: [1] 46.1% | [2] 69.7% | [3] 61% | [4] 82.1% | [5] 81.8% | [6] 62.9% | [7] 70.9% | [8] 53.8% | [9] 68.4% | [10] 68.3% | [11] 85.8% | [12] 64.3% | [13] 29.1% | [14] 38.9% | [15] 34.2% | [16] 55.6% | [17] 56.8% | [18] 47% | [19] 49.2% | [20] 46.1%

O=C1/C(=C/c2ccc(-c3ccc(Cl)cc3)o2)SC(=S)N1CCc1ccc(O)cc1
inactive: [1] 67.5% | [2] 25.2% | [3] 25.8% | [4] 87.2% | [5] 22.2% | [6] 53.2% | [7] 94.5% | [8] 50.5% | [9] 75.1% | [10] 93.6% | [11] 58.5% | [12] 80.5% | [13] 63% | [14] 28.5% | [15] 51.1% | [16] 65.3% | [17] 20.4% | [18] 58.9% | [19] 13.5% | [20] 15.3%

Cc1csc(Nc2nc(-c3cccc(Cl)c3)nc(C(Cl)(Cl)Cl)n2)n1
inactive: [1] 53.9% | [4] 39.9% | [5] 19.9% | [6] 39.7% | [7] 88.8% | [8] 74.2% | [9] 91.1% | [10] 39.5% | [11] 83.7% | [13] 84.1% | [14] 39.6% | [19] 95.5% | [20] 74%
active: [2] 2.7% | [3] 3.48% | [12] 4.21% | [15] 3.91% | [16] -21.7% | [17] 4.29% | [18] -18.6%

C=C(C)[C@@H]1CC[C@]2(COCCCNCCCN)CC[C@]3(C)[C@H](CC[C@@H]4[C@@]5(C)CC[C@H](OCCCN)C(C)(C)[C@@H]5CC[C@]43C)[C@@H]12
active: [1] -88.4% | [2] -79.7% | [4] -78.3% | [5] -94.3% | [6] -10% | [8] -88.1% | [9] -93.8% | [13] -83.1% | [15] -10.4% | [16] -72.4% | [19] -37.8% | [20] -15.6%
inactive: [3] 10.1% | [7] 67.2% | [10] 16.1% | [11] 92.6% | [12] 47.6% | [14] 38.9% | [17] 51.9% | [18] 90.3%

CN1CCN(Cc2ccc(NC(=O)c3cncc(C#Cc4c(N)ncc5cc(F)ccc45)c3)cc2C(F)(F)F)CC1
inactive: [3] 45.1% | [6] 37.9% | [8] 29.4% | [12] 69.6% | [13] 41.7% | [14] 14.6% | [15] 67.4% | [16] 40.4% | [17] 62% | [18] 73.6%
active: [1] -91.7% | [2] -74.8% | [4] -94.9% | [5] -97.5% | [7] -52.7% | [9] -81.4% | [10] -41.9% | [11] -2.97% | [19] -13.6% | [20] -59.6%

CCOC(=O)CC1C(CNC(=O)NC)OC(n2cnc3c(NC(=O)Nc4ccccc4)ncnc32)C1O[Si](C)(C)C(C)(C)C (stereo not given)
inactive: [1] 55.7% | [2] 27% | [3] 63.4% | [4] 93.9% | [5] 34% | [6] 47% | [7] 58.3% | [8] 80.4% | [9] 50.5% | [10] 83.9% | [11] 54.3% | [12] 63.7% | [13] 60.7% | [14] 57% | [15] 43.5% | [16] 68.7% | [17] 81.6% | [18] 71.3% | [19] 49.9% | [20] 50.1%

COc1cc2c(c(OC)c1OC)CCC(c1cccc(C(=O)Nc3ccc([N+](=O)[O-])cc3)c1)O2 (stereo not given)
inactive: [1] 54.5% | [2] 64% | [3] 66.7% | [4] 56.7% | [5] 57.7% | [6] 27.1% | [7] 15.4% | [8] 31.4% | [9] 52.9% | [10] 61.9% | [11] 43% | [12] 55.4% | [13] 51.1% | [14] 29.3% | [15] 57.8% | [16] 40.7% | [17] 50.5% | [18] 25.5% | [19] 15.1%
active: [20] 4.06%

Cc1cc([N+](=O)[O-])ccc1NC(=O)c1ccc2c(c1)nc(-c1ccccc1)n2C1CCCCC1
inactive: [1] 51.9% | [2] 44.5% | [3] 80.9% | [4] 119% | [5] 91.4% | [6] 77.4% | [7] 62.3% | [8] 95% | [9] 64% | [10] 117% | [11] 87.4% | [12] 73% | [13] 98.6% | [14] 62.4% | [15] 84.3% | [16] 89.6% | [17] 70.3% | [18] 122% | [19] 68.5% | [20] 52%

O=C1c2ccccc2-c2c1c1ccncc1c(=O)n2CCCn1ccnc1
active: [9] 6.42% | [16] 0.133% | [20] -12.7%
inactive: [1] 40.8% | [2] 21% | [3] 50.3% | [4] 41.5% | [5] 20.4% | [6] 38% | [7] 28.5% | [8] 39.7% | [10] 88.3% | [11] 103% | [12] 96.8% | [13] 49.1% | [14] 19.1% | [15] 82.6% | [17] 49.9% | [18] 80.9% | [19] 18.5%

[2H]C([2H])([2H])Oc1ccc(/C=C/C(=O)/C=C(O)/C=C/c2ccc(OC([2H])([2H])[2H])c(OC([2H])([2H])[2H])c2)cc1OC([2H])([2H])[2H]
inactive: [1] 14.3% | [2] 10.7% | [3] 45.7% | [4] 39.2% | [5] 19.5% | [6] 32.6% | [7] 11.6% | [8] 52% | [9] 14.5% | [10] 87.4% | [11] 86.3% | [12] 53.1% | [13] 28.3% | [14] 11.4% | [15] 54.4% | [16] 40.2% | [17] 41.3% | [18] 116% | [19] 22.3% | [20] 60.6%

CCOC(=O)c1c(NC(=S)Nc2ccc([N+](=O)[O-])cc2)sc2c1CCCCC2
inactive: [1] 66.6% | [2] 105% | [3] 86.6% | [4] 82.2% | [5] 76.6% | [6] 43.6% | [7] 42.6% | [8] 47.8% | [9] 84.4% | [10] 85.5% | [11] 66.6% | [12] 79.2% | [13] 55.7% | [14] 76.2% | [15] 85.9% | [16] 84.6% | [17] 79.1% | [18] 49.8% | [19] 64% | [20] 72.9%

C/C(=C(\c1ccc(OCCCN(C)C)cc1)c1ccc(OC(=O)Cc2ccccc2)cc1)c1ccc(Cl)cc1
active: [2] 4.56% | [9] 3.29%
inactive: [1] 45.2% | [3] 77.3% | [4] 89.8% | [5] 55% | [6] 75.9% | [7] 82.7% | [8] 81.8% | [10] 76.4% | [11] 92.7% | [12] 70.4% | [13] 87.3% | [14] 62% | [15] 87.8% | [16] 94.3% | [17] 83.7% | [18] 103% | [19] 66.4% | [20] 48.7%
